Where “and” joins values, the source holds several entries; their conditions need not be identical. Identical values can stand only once. Screen size: about 320,000 compounds; about 2,100 (0.66%) were called active. Not shown: some 53% with an inconclusive outcome. The call rests on the fitted dose curve; in most records, active means well fitted inhibition curve with a large enough effect in the signal ratio, with a control signal flat (not every such curve was filed as active); inconclusive means small, poorly fitted or top-dose-only effect, or effect the other way, or a change in a side signal; inactive means flat fitted curve, though single readings scatter; the % refers to the signal ratio. For the sample, actives were picked, then their nearest neighbours and some compounds at random.
assay: qHTS Assay for Lipid Storage Modulators in Drosophila S3 Cells; settings: BODIPY lipid droplet fluorescence, 18-24 h, cells fed with added oleic acid; cell number change: measured here: cell count max response; series mostly up to 46.1 µM; lipid storage change, negative = inhibition: at the top concentration;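 on cell number change: cells counted by Cell Tracker Red CMTPX staining in the red channel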; on lipid storage change, negative = inhibition: on the % scale 0 is the no-effect control and ±100 the full control effect
Method in brief: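 Drosophila S3 cells got compounds at several concentrations plus oleic acid (400 uM solution). Laser-scanning cytometry with 488 nm excitation read lipid droplets at 500-530 nm and cells at 575-640 nm. Percent activity was relative to 20 uM Triacsin C.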
Potency means the concentration at half of the fitted maximal effect.

SMILES | lipid storage change, negative = inhibition | cell number change | Potency | outcome
Cc1cc(C)cc(NC(=O)COc2coc(CN3CCc4ccccc4C3)cc2=O)c1 | -14.9% (inactive) | -22.1% |  | 
COc1ccc(CC(=O)OCC(=O)N2N=C(c3ccccc3)CC2c2ccc(OC)cc2)cc1 (centres undefined) | 6.9% (inactive) | 9.3% |  | 
O=c1c([N+](=O)[O-])c(O)c2cccc3c2n1CCC3 | 14.8% (inactive) | -0.265% |  | 
Cc1ccc(C2=NNC(C(O)C(O)C(O)C(C)O)S2)cc1 (centres undefined) |  |  |  | inactive
CCc1ncc(CN2CCCC(C(=O)Nc3cccc(-c4cccc(C)c4)c3)C2)cn1 (centres undefined) | 11.6% (inactive) | 8.11% |  | 
CCCOc1ccc(N2C(=O)CC(NCc3cccs3)C2=O)cc1 (centres undefined) | 4.41% (inactive) | 15.4% |  | 
Cc1ccc(S(=O)(=O)N2CCN(CC(=O)Nc3ccccc3C(=O)NC3CC3)CC2)cc1 |  | -13.8% |  | inactive
O=C(CCN1C(=O)/C(=C\c2ccco2)SC1=S)Nc1ccc(C(=O)O)c(O)c1 |  | 1.15% |  | inactive
O=Cc1ccc(N2N=C(c3ccccc3)CC2c2ccccc2)cc1 (centres undefined) | 2.28% (inactive) | -15.5% |  | 
CCC(C(=O)NCc1ccco1)N(C(=O)CNS(=O)(=O)c1ccc(C)cc1)c1ccccc1F (centres undefined) |  | 11.8% | 1.16 µM (active) | 
COc1ccc(S(=O)(=O)Nc2ccccc2N2CCOCC2)cc1[N+](=O)[O-] | -24.1% (inactive) | 0.857% |  | 
COc1ccc(-c2nc(CS(=O)(=O)CC(=O)NCc3ccccc3Br)c(C)o2)cc1 | -6.39% (inactive) | 11.5% |  | 
COc1cccc(OC)c1C(=O)NC(C)c1ccccc1 (centres undefined) | 2.45% (inactive) | 0.137% |  | 
Brc1ccccc1OCCNCc1ccccc1 | 7.29% (inactive) | 17.2% |  | 
CCO[C@H]1OC(C(=O)N2CCN(C)CC2)=C[C@@H](c2ccc(Br)cc2)[C@@H]1CCCO | 0.537% (inactive) | 4.76% |  | 
Cn1c(=O)oc2cc(S(=O)(=O)NCc3ccco3)ccc21 |  | 0.921% |  | inactive
COc1ccc(NC2CC(=O)N(c3cccc(C)c3)C2=O)cc1 (centres undefined) | 11.1% (inactive) | -0.809% |  | 
COc1ccccc1NC(=O)c1c([N+](=O)[O-])c(C(C)(C)C)nn1C | 4.27% (inactive) | 11.1% |  | 
N/C(=N\OC(=O)C1CCCCC1)c1cccnc1 | 2.61% (inactive) | -2.17% |  | 
O=c1c2cnn(-c3ccccc3)c2ncn1Cc1ccccc1 | 1.05% (inactive) | -12.8% |  | 
CC1=NN(C(N)=S)C(=O)C1N=Nc1ccccc1O (centres undefined) | 2.59% (inactive) | -20.1% |  | 
O=C(COc1cc2oc(=O)c3c(c2cc1Cl)CCCC3)N1C[C@H]2C[C@@H](C1)c1cccc(=O)n1C2 |  | 3.88% | 1.46 µM (active) | 
COC(=O)c1ccc(NC(=O)c2ccc(NS(=O)(=O)c3cccc4cccnc34)cc2)cc1 |  | -0.185% |  | inactive

SMILES | lipid storage change, negative = inhibition | cell number change | Potency | outcome
OC1(c2ccccc2)CCN(Cc2ccccc2)C2CCCCC21 (centres undefined) | -16.4% (inactive) | -0.282% |  | 
CCCCCCCCOC(=O)C[N+](C)(C)C/C=C(/C)Cl | 9.71% (inactive) | 5.17% |  | 
CCOC(=O)C1=C(C)NC2=C(C(=O)c3ccccc32)C1c1cccc2ccccc12 (centres undefined) |  | -15.2% | 16.4 µM (active) | 
O=C(O)c1ccc(N2C(=O)CC(N3CCN(c4cccc(Cl)c4)CC3)C2=O)cc1 (centres undefined) | 9.41% (inactive) | -9.85% |  | 
COc1cc(/C=C2/SC(=S)N(CCC(=O)Nc3ccccc3)C2=O)cc(OC)c1OC |  |  | 1.84 µM (active) | 
N#Cc1c(-c2ccccc2)cc(-c2ccc3c(c2)OCO3)[nH]c1=O |  | -26.7% | 8.2 µM (active) | 
O=C(NCC1CC1)c1onc(CSc2nc3ccccc3[nH]2)c1C(=O)NCC1CC1 |  | -10.5% | 11.6 µM (active) | 
Cc1cc(N2CCCCC2)nc2c(C)cccc12 | 9.06% (inactive) | 3.12% |  | 
Oc1[nH]c2ccccc2c1N=Nc1c(F)c(F)c(Cl)c(F)c1F | -1.55% (inactive) | -0.455% |  | 
COC(=O)CCCC1=CC2=CC(=O)C(C)(OC(=O)c3cccs3)C(=O)C2=CN1c1ccc(OC)cc1 (centres undefined) | 5.26% (inactive) |  |  | 
CCOC(=O)CSc1nc2cc(S(=O)(=O)Nc3ccccc3OC)ccc2o1 |  | -16.6% | 29.1 µM (active) | 
CN(C)S(=O)(=O)N1CCN(C(=O)N2CCOCC2)CC1 |  | -2.73% | 5.8 µM (active) | 
CN(C)CC(C)(C)CNS(=O)(=O)c1ccc(Cl)cc1 | 1.02% (inactive) | 27.8% |  | 
Cc1ccc(C(=O)NNC(=O)c2ccncc2)cc1C | 11.9% (inactive) | 12.2% |  | 
COc1cc2ccccc2cc1C(=O)NC(=S)Nc1cc(C(=O)O)ccc1C | -1.68% (inactive) | -26.2% |  | 
Cc1ccccc1NC(=O)/C=C/c1cccs1 | -3.06% (inactive) | -15.7% |  | 
CCCC(=O)NC(=S)Nc1ccc(C(C)=O)cc1 | -28.1% (inactive) | -4.91% |  | 
CCOC(=O)C1CCN(C(=O)c2cc(COc3ccc(OC)c4ccccc34)on2)CC1 | -11.2% (inactive) | 0.306% |  | 
CCOC(=O)N1CCN(C(=O)c2ccc3c(=O)n(CCOC)c(=O)[nH]c3c2)CC1 | 4.87% (inactive) | 1.58% |  | 
O=C(Nc1cccc(O)c1)C(=O)Nc1ccccn1 |  | 0.58% |  | inactive
CCCCSCCCNC(=S)Nc1ccccc1C | 3.97% (inactive) | -6.21% |  | 
O=C(CN1C(=O)CCS(=O)(=O)c2ccccc21)Nc1ccc2c(c1)OCCO2 |  | -1.7% |  | inactive
CC(=O)N1N=C(c2ccccc2OC(=O)/C=C/c2ccccc2)CC1c1ccccc1 (centres undefined) | -2.65% (inactive) |  |  | 

SMILES | lipid storage change, negative = inhibition | cell number change | Potency | outcome
O=C(/C=C/c1cccc([N+](=O)[O-])c1)N1CCN(C(=O)c2ccco2)CC1 | 13.1% (inactive) | 23.6% |  | 
COc1ccc(C2=NN(C(=O)CSc3ncccn3)C(c3ccc(C)cc3)C2)cc1 (centres undefined) | -17% (inactive) | -13.1% |  | 
CCCNC(=O)c1ccccc1NC(=O)CN(c1ccccc1)S(=O)(=O)N(C)C | -15.5% (inactive) | -16.1% |  | 
COc1ccc(/C=N/N=C2/NC(=O)CC(C(=O)O)S2)cc1 (centres undefined) | -10.8% (inactive) |  |  | 
CC(O)/C=C/c1ccc2ccccc2n1 (centres undefined) |  | -12.5% |  | inactive
CCCOc1cccc(C(=O)N(Cc2ccco2)C2CCS(=O)(=O)C2)c1 (centres undefined) | 0.108% (inactive) | -9.39% |  | 
CC1Cc2ccccc2N1C(=O)CNCCCN(C)C (centres undefined) |  | -0.87% | 20.6 µM (active) | 
N#Cc1ccc(C(CC(=O)O)N2Cc3ccccc3C2=O)cc1 (centres undefined) |  | 6.48% |  | inactive
c1ccc(CCNc2nc3ccccc3n3nnnc23)cc1 |  | -15.6% |  | inactive
O=C1NC(=O)N(Cc2ccccc2F)C1=O | 2.47% (inactive) | 21.6% |  | 
CC(C(=O)N1CCc2ccccc2C1)N(c1ccccc1)S(C)(=O)=O (centres undefined) |  | -18% | 2.06 µM (active) | 
CCOC(=O)c1c(-n2cccc2)sc2c1CCCC2=O | -18.3% (inactive) | -2.93% |  | 
Cn1cccc1CC(=O)N/N=C/c1ccc(Cl)cc1 | 16.8% (inactive) | -7.57% |  | 
CCC(C(=O)NCc1ccco1)N(C(=O)CNS(=O)(=O)c1ccc(F)cc1)c1ccccc1F (centres undefined) | -15.5% (inactive) | -1.9% |  | 
Cc1ccc(N(Cc2cc3cc(C)ccc3[nH]c2=O)S(=O)(=O)c2ccccc2)cc1 | -0.784% (inactive) | -3.48% |  | 
CC(NC(=O)CC1Nc2ccccc2NC1=O)c1ccccc1 (centres undefined) |  |  |  | inactive
CN(C)c1ccc(/C=C/C(=O)c2ccc3c(c2)OCCO3)cc1[N+](=O)[O-] | 13.5% (inactive) | 33.3% |  | 
COc1ccc(S(=O)Cc2ccc(C(=O)NC3CC3)o2)cc1 (centres undefined) | 12% (inactive) | 13.8% |  | 
CCOC(=O)N1CCN(C(=O)C(C)N(c2ccccc2)S(C)(=O)=O)CC1 (centres undefined) | 14.9% (inactive) | 2.57% |  | 
CCOc1ccc(CC(C(=O)NN)C(=O)NN)cc1CN(C)C |  | -6.71% | 18.4 µM (active) | 
CCC(C)(C)NC(=O)C(c1ccc(O)cc1)N(CCOC)C(=O)CCC(=O)Nc1nccs1 (centres undefined) | -16.7% (inactive) | -13.3% |  | 
COc1cccc(-c2cccc(NC(=O)C3CCN(CC4CCOC4)CC3)c2)c1 (centres undefined) |  | -23.3% | 16.4 µM (active) | 
NC(=O)c1nsc(C(=O)N(CC(=O)NC2CCCC2)c2ccc(F)c(Cl)c2)c1N |  | -7.14% | 0.116 µM (active) | 

SMILES | lipid storage change, negative = inhibition | cell number change | Potency | outcome
CCCOC(=O)c1ccc(OCC(O)CN2CCN(C(=O)c3ccccc3)CC2)cc1 (centres undefined) | 13.2% (inactive) | 0.922% |  | 
CC(C(=O)NC(C)(C)C)N(Cc1cccs1)C(=O)CCN1CCc2ccccc21 (centres undefined) | 6.26% (inactive) | 1.12% |  | 
CCCCc1cc(=O)oc2cc(OCC(=O)NC(Cc3c[nH]c4ccc(O)cc34)C(=O)O)ccc12 (centres undefined) | -8.02% (inactive) | -11.2% |  | 
O=C(CN1C(=O)NC2(CCCC2)C1=O)Nc1cc(S(=O)(=O)N2CCOCC2)ccc1OCC(F)(F)F | 0.0733% (inactive) | 18% |  | 
COc1ccccc1CNCC(c1ccccc1)c1ccccc1 |  | -20% | 1.46 µM (active) | 
CCNC(=S)N1CCN=C1Nc1nc(C)cc(C)n1 | -14.2% (inactive) | 8.32% |  | 
CN(C(=O)c1ccc(=O)[nH]c1)C1(C(=O)NC2CCCCC2)CCCCC1 | -8.5% (inactive) | -13.5% |  | 
O=C(NCCOc1nc(N2CCOCC2)nc(N2CCOCC2)n1)Nc1ccccc1 | 6.9% (inactive) | -14.8% |  | 
Cc1ccc(S(=O)(=O)Nc2ccc(-n3cnnn3)cc2)c(C)c1 |  | -8.9% | 0.58 µM (active) | 
COc1ccc2oc(C(=O)OC(C)C(=O)N3CCC(C)CC3)c(C)c2c1 (centres undefined) | -4.24% (inactive) | -13.1% |  | 
COCCCn1c(C(=O)NCCN2CCOCC2)cc2c(=O)n3ccccc3nc21 |  | 5.41% | 1.84 µM (active) | 
CC(C)(C)c1ccc(OCCC(=O)OCC(=O)Nc2cccnc2Cl)cc1 | -4.76% (inactive) | -11.9% |  | 
COc1ccc(NC(=S)Nc2ccccc2)cc1 |  | 1.43% and -1.32% | inactive | 
CCOc1ccc(CCNC(=O)c2sc3nc4n(c(=O)c3c2C)CCC4)cc1 | -17.7% (inactive) | 17.9% |  | 
Cn1c(NC(=O)/C=C/c2c(F)cccc2Cl)cc(=O)n(C)c1=O |  | 12.8% |  | inactive
Cc1ccsc1/C=N/N=C/c1sccc1C |  | -16.1% | 18.4 µM (active) | 
O=C(CN1CCN(c2ccc(O)cc2)CC1)Nc1cc(S(=O)(=O)N2CCCCC2)ccc1Cl | 10.5% (inactive) | 21% |  | 
O=C(C#Cc1ccccc1)Nc1cccc(F)c1 |  | -19.6% | 1.16 µM (active) | 
O=C(c1ccccc1Cl)N1CCC(c2nc3c(nnn3Cc3ccco3)c(=O)[nH]2)CC1 | -9.79% (inactive) | -9.84% |  | 
Cn1c(/C=C/c2ccc(Br)cc2)c([N+](=O)[O-])c(=O)n(C)c1=O |  | -1.8% | 2.91 µM (active) | 
Cc1cccc(C(=O)N2CCN(c3ncnc4c3cnn4-c3ccccc3)CC2)c1 | -9.57% (inactive) | -21.5% |  | 
